# Screening results: PubChem, Broad Institute
# aSyn 5UTR act: Activators working through SNCA 5'UTR binding (MLPCN). alpha-synuclein 5'UTR reporter, activators screen. activity score, % (tested at 7.5 µM), hits read low. actives 7.1% (n = 300,000); in the data active = activity score below about -60%
# Numbers stand for hits; 0 = inactive. These entries were drawn from the full list.
SMILES,aSyn 5UTR act
COc1cccc(N(C(=O)CCl)C(C(=O)NCCc2ccccc2)c2cccs2)c1 (configuration not stated),-111.8
Cc1nc2ccc(NC(=O)c3ccc4ccccc4n3)cc2s1,-71
Cc1ccc(OCC(=O)Nc2nnn(C)n2)c(C)c1,-87
COc1ccc(N2CCc3c(C)nc4c(OC)cccc4c32)cc1,0
C/C(=N/NC(=O)c1ccoc1C)c1ccc(N2CCOCC2)cc1,-131.0
CCn1c(C)nc2cc(-c3nc4n(n3)Cc3ccccc3-4)ccc21,0
Cc1cc(-c2ccccc2)nc(Cl)c1C#N,-79.6
O=C(c1cc2ccccc2oc1=O)N(Cc1ccccc1F)C1CCS(=O)(=O)C1 (configuration not stated),-95
O=C(Cc1cccs1)Nc1cccc(-c2nc3cc4ccccc4cc3[nH]2)c1,-92
O=C(Nc1ccc(N2CCN(Cc3ccccc3F)CC2)cc1)c1ccc([N+](=O)[O-])o1,0
C/C(=N\N=C(N)N)c1cc(Cl)ccc1Cl,0
CC(=O)Nc1cccc(NC(=O)COc2ccccc2C)c1,-77
O=C(Nc1nc2c(F)cccc2s1)C1CC1,-111.3
O=C(Nc1nnc(-c2ccco2)s1)C1CCCCC1,-95
Nc1[nH]n(-c2ccccc2)c(=O)c1N=Nc1ccccc1,-138.2
CN(C)c1ccc(N=Cc2nc(-c3ccccc3)oc2OC(=O)c2cccc(Cl)c2)cc1,-146
O=C(N/N=C/c1c(O)ccc2ccccc12)c1[nH]ncc1Br,0
Cc1cc(Cl)n2c(nc3ccccc32)c1C#N,0
COc1ccc(C2CC2/C(=N/OC(=O)c2cccs2)c2ccccc2)cc1 (configuration not stated),-152.6
Cc1ccc2[nH]c3c(NCc4ccccc4)ncnc3c2c1,-95
CCC(=O)Nc1ccc(-c2ccc(N3CCC(C)CC3)nn2)cc1,-96
CN(C)/C=C/C(=O)c1cnc(-c2ccc(Cl)cc2)s1,-90.4
CCC(=O)NCCc1nc2cc(NC(=O)c3ccccc3Cl)ccc2n1C,-78
CCCS(=O)(=O)c1nc(S(=O)(=O)c2ccc(Cl)cc2)c(N2CCC(O)CC2)s1,-95
COc1cccc(-c2ccnc3[nH]n(-c4ccccc4)c(=O)c23)c1,-76
SMILES,aSyn 5UTR act
O=C(Nc1ccc2oc(-c3ccccc3)nc2c1)c1ccc2c(c1)OCCO2,-66
O=[N+]([O-])c1cccc(N/N=C/c2ccc(N3CCOCC3)cc2)c1,-225.0
COc1cccc(NC(=S)NN=C2CCCCCC2)c1,-146.5
S=C(N/N=C1\CCc2ccccc21)NC1CCCCC1,-106
Cc1cc2oc(=O)cc(CN(C)Cc3ccccc3F)c2cc1Cl,-79.6
Cc1cc2n(n1)SC(Nc1ccc(F)c(Cl)c1)N2 (configuration not stated),-77
Cc1ccc(C2=NN3C(=O)c4ccccc4C3C2)cc1 (configuration not stated),-170.3
O=C(N/N=C1\CCCc2ccccc21)c1cccc(Br)c1,-93
O=C1/C(=C/c2ccco2)CCC1C1CCCC1 (configuration not stated),-66
Cc1ccc(NC(=O)c2c(C(F)(F)F)nn(C)c2SCc2cccc(C(F)(F)F)c2)cc1C,-102
CCCCNC(=O)/C=C/c1cccs1,-86
COc1ccsc1C(=O)Nc1ccc(F)cc1F,-69
Cn1c(=O)n(C)c2cc(NC(=O)c3cc4ccccc4o3)ccc21,-146
COc1cc(C)c(Cl)c(C)c1S(=O)(=O)NC1CC(C)(C)NC(C)(C)C1,-160
CC(=O)c1sc(N/N=C\c2ccc(N(C)C)cc2)nc1C,-135
Cc1ccccc1-c1nnn(Cc2ccc(F)cc2Cl)n1,-86
CCN(CC)c1ccc(/C=C(/C#N)c2nc3ccccc3[nH]2)c(OC(C)C)c1,-211.1
COC(=O)c1sccc1NC(=O)/C=C/c1ccc(Cl)cc1,-197
Cc1ccccc1NC(=O)c1cc2ccccn2n1,-109
CSc1ccc2c(c1)C(N1CCN(C)CC1)Cc1ccc(F)cc1S2 (configuration not stated),0
C/C(=N\NC(=O)c1ccc(NS(=O)(=O)c2cccs2)cc1)c1ccccn1,0
N#Cc1cnc(Nc2nc3ccccc3o2)nc1-c1ccccc1,-72
c1ccc2c(c1)CC/C2=N/Nc1nc2ccccc2[nH]1,-174.3
CCCOc1ccc(C(=O)NNC(=S)NC(=O)CC)cc1,0
CCOC(=O)c1cc2cc(OC)ccc2[nH]1,-147
SMILES,aSyn 5UTR act
O=C(/C(=C\c1ccccc1)c1nc2ccccc2[nH]1)c1ccc(Cl)cc1,-227.9
CS/C(N)=N/C(=S)Nc1cccc(Cl)c1,-143
O=C(Nc1ccc(N2CCCCC2)cc1)C(Cl)c1ccccc1 (configuration not stated),-236
S=c1sc2c(Cl)ncnc2n1-c1ccccc1,0
Cc1nc(C#N)c(N/N=C/c2c(F)cccc2Cl)o1,-62.1
O=C(Cn1cnc2c(oc3ccccc32)c1=O)c1ccccc1,-105.7
Cc1cccc(CSc2ccc(-c3ccco3)nn2)c1,-174
O=C(O)c1ccc2c3n(nc2c1)-c1ccc(Cl)cc1CO3,-161
O=C(Nc1cccc(NC(=O)c2ccc([N+](=O)[O-])o2)c1)c1ccco1,-66
Cc1cccc(C(=O)N[C@H](C(=O)Nc2nc3ccccc3[nH]2)C(C)C)c1,0
O=C(Nc1ccccn1)c1ccc(-c2ccccc2)cc1,0
O=C(CC1CCCCC1)Nc1nc2ccccc2s1,-130
CCCOc1ccc(-c2nnc(-c3ccco3)o2)cc1,0
CCOC(=O)c1cnc(-n2nc(C)cc2C)nc1NNc1nc(-c2ccccc2)cc(-c2ccccc2)n1,0
O=S(=O)(/C(=C/c1ccc(C(F)(F)F)cc1)c1nc2ccccc2[nH]1)c1ccccc1,-62
CCSc1nnc(NC(=O)c2ccc3c(c2)OCO3)s1,-94
O=C(Nc1cccc(O)c1)c1noc2c1CCCCC2,0
Nc1ccc(OC(=O)Nc2ccc(O)cc2)cc1,0
COc1ccc(C(=O)COc2ccccc2C#N)cc1,-126.7
Cc1ccc2nc(SCC(=O)Nc3ccc4sc(C)nc4c3)c(C#N)cc2c1,-129
Fc1ccccc1/C=N/Nc1nc2ccccc2o1,-200
O=C(Nc1nccs1)c1ccc(Br)s1,-153.2
O=c1cc(/C=C/c2c(F)cccc2Cl)[nH]c2ccccc12,-102
COc1ccc(NC(=O)Nc2ccc3c(c2)OCO3)c(C)c1,-81
Clc1cccc(CSc2ccc(-c3ccco3)nn2)c1,-84
SMILES,aSyn 5UTR act
Cc1ccc(NC(=O)c2ccco2)cc1C,-103
Cc1cccc(N=Nc2c(O)[nH]c3ccc(Br)cc23)c1,-72
Cc1cccc(NC(=S)NNC(=O)c2csc3c2CCC(C)C3)c1 (configuration not stated),-77
NC(=O)c1cc(Br)cc(C2CCCCC2)c1O,0
Cc1ccsc1C(=O)N/N=C/C=C/c1ccccc1[N+](=O)[O-],-138
Cc1cc(NC(=O)COc2cccc(C)c2C)no1,-66.1
CC(=O)NCc1ccc(C(=O)CCl)s1,-64.3
COc1ccc(/C(N)=N/OC(=O)Cc2cccs2)cc1,-128.8
CCN(CC)c1ccc(NC(=O)/C=C\c2ccccc2Cl)cc1,-189.8
COCCNC(=O)C(c1ccncc1)N(C(=O)c1sc(C)nc1C)c1cccc(C)c1 (configuration not stated),-90.0
CCn1c(/C=C/c2c[nH]c3ccccc23)nc2ccccc2c1=O,-176
